Test results from the supplement of paper PMC6555819.

Experiments:
Assay in all cases: PBM binding z-score (relative to random genomic background probes); higher = stronger binding; sequences stand for … in GC…GCGATTGACAGCGTAGAATGAAGG
[1] = test system: FXR:RXRa (NR concentration 270 nM, RXRa partner concentration 90 nM)
Method in brief: (§1)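 Binding buffer was PBS pH 7.4 with 2% milk, 0.02% Triton X-100, 1 mM DTT, 0.2 mg/mL BSA and 0.4 mg/ml salmon testes DNA. In it, ligand-free nuclear receptor dimers were incubated 1 h on custom Agilent 4×180K protein-binding microarrays carrying double-stranded probes. Antibodies against each partner (one per run) detected binding, and z-scores were calculated against random background probes after regression normalization of scanned fluorescence.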

[2] = test system: LXRa:RXRa (NR concentration 270 nM, RXRa partner concentration 90 nM)
Method in brief: as §1

[3] = test system: LXRa homodimer (NR concentration 270 nM)
Method in brief: as §1

[4] = test system: LXRb:RXRa (NR concentration 270 nM, RXRa partner concentration 90 nM)
Method in brief: as §1

[5] = test system: LXRb homodimer (NR concentration 270 nM)
Method in brief: as §1

[6] = test system: PPARa:RXRa (NR concentration 270 nM, RXRa partner concentration 90 nM)
Method in brief: as §1

[7] = test system: PPARg:RXRa (NR concentration 180 nM, RXRa partner concentration 90 nM)
Method in brief: as §1

[8] = test system: PPARg:RXRa 270nM:90nM, anti-RXR (NR concentration 270 nM, RXRa partner concentration 90 nM)
Method in brief: as §1

[9] = test system: PPARg:RXRa 30nM:10nM, anti-RXR (NR concentration 30 nM, RXRa partner concentration 10 nM)
Method in brief: as §1

[10] = test system: PPARg:RXRa 90nM:30nM, anti-RXR (NR concentration 90 nM, RXRa partner concentration 30 nM)
Method in brief: as §1

[11] = test system: PPARg:RXRa DBDmut IVT, anti-RXR (DBD mutation: RXRa K156A/R161A, NR concentration 270 nM, RXRa partner concentration 90 nM)
Method in brief: as §1

[12] = test system: PPARg:RXRa IVT, anti-PPARg (NR concentration 270 nM, RXRa partner concentration 90 nM)
Method in brief: as §1

[13] = test system: PPARg DBDmut:RXRa IVT, anti-PPARg (DBD mutation: PPARg1 K132A/R137A, NR concentration 270 nM, RXRa partner concentration 90 nM)
Method in brief: as §1

[14] = test system: PPARg DBDmut IVT, anti-PPARg (DBD mutation: PPARg1 K132A/R137A, NR concentration 270 nM)
Method in brief: as §1

[15] = test system: PPARg homodimer (NR concentration 180 nM)
Method in brief: as §1

[16] = test system: PXR:RXRa (NR concentration 270 nM, RXRa partner concentration 90 nM)
Method in brief: as §1

[17] = test system: PXR homodimer (NR concentration 270 nM)
Method in brief: as §1

[18] = test system: RARa:RXR (NR concentration 270 nM, RXRa partner concentration 90 nM)
Method in brief: as §1

[19] = test system: RARa homodimer (NR concentration 270 nM)
Method in brief: as §1

[20] = test system: RARb:RXRa (NR concentration 270 nM, RXRa partner concentration 90 nM)
Method in brief: as §1

Sequence	PBM binding z-score [1]	PBM binding z-score [2]	PBM binding z-score [3]	PBM binding z-score [4]	PBM binding z-score [5]	PBM binding z-score [6]	PBM binding z-score [7]	PBM binding z-score [8]	PBM binding z-score [9]	PBM binding z-score [10]	PBM binding z-score [11]	PBM binding z-score [12]	PBM binding z-score [13]	PBM binding z-score [14]	PBM binding z-score [15]	PBM binding z-score [16]	PBM binding z-score [17]	PBM binding z-score [18]	PBM binding z-score [19]	PBM binding z-score [20]
CAAACTAGGTCCAGGTCAAAGTCGGTTTGTGCCA	2.21	2.36	1.47	1.98	0.0545	3.29	2.6	3.28	0.928	2.59	3.43	3.67	0.261	-0.192	1.29	2.57	0.685	2.22	0.417	2.9
CGTCCAATGTCAAGGTCAGTGAAAGAGACTCGAA	2.47	1.92	0.422	1.76	0.286	2.67	0.791	1	-0.104	0.482	0.498	1.27	0.404	-0.348	2.25	2.17	0.697	2.26	0.775	3.69
TCTGCTAGGTCAGTTGGTCAGCTACCGAGCTGCC	0.866	0.506	-0.683	-0.00907	-0.0816	1.21	0.156	1.79	1.19	1.29	2.75	3.45	0.596	0.667	-0.139	0.0735	-0.891	0.438	-0.931	3.14
CAAACTAGGTCACCGCAAGGTCAAAGTCCGCATG	6.27	5.91	5.31	5.42	1.37	6.06	9.19	7.84	5.73	7.81	8.65	8.87	6.76	3.92	8.41	6.08	2.22	6.85	2.14	5
CCTAGCAGGCCAATCTGGGTCGCTCAAGGCTTGA	0.866	0.838	-0.942	0.983	-1.1	2.39	0.206	0.917	-0.999	0.104	1.28	2.66	-1.25	-1.04	-0.519	0.776	-0.579	1.45	-0.891	0.807
CATACAGGGTCAGCTACGCCAGAGTAGGGACGGC	4.39	3.1	0.0565	2.3	0.562	4.28	3.26	3.22	0.875	2.03	1.11	2.35	0.652	1.25	1.54	2.22	-0.0173	3.27	0.771	3.99
CGAACTAGGTCAGAACAGGACAGTGATGGATGAT	1.29	0.678	0.233	0.327	-0.482	2.91	5.11	4.36	2	3.37	6.82	7.04	3.7	2.44	1.38	0.583	0.0168	1.39	0.336	2.66
